From PubChem BioAssay AID1159580 (chemical genetic matrix, 2015)
Screen size: about 5,500 compounds; about 2,000 (36%) were called active. Not shown: some 18% with an inconclusive outcome. No stated cut-off is given here; in the data, active means normalized growth mostly below about 0.91 (no sharp cut-off); inconclusive means no clear call, values can overlap the other calls; inactive means mostly above about 0.92. The list shows a part of the results.

Assay: chemical genetic growth profiling, strain panel (AID 1159580);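 further: tested at 20 µM; growth read once vehicle control cultures reached saturation at 30 °C; 1 = growth at the plate median or of vehicle wells; lower values mean less growth of the strain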
Settings: S. cerevisiae deletion strains, growth OD

Measured: normalized growth

Cc1nn(Cc2cccc(C(=O)O/N=C(/N)c3ccc(Cl)cc3)c2)c(C)c1Br
inactive: locus YAR019C, strain CDC15, hits give low values 0.982 | locus YBL105C, strain PKC1, hits give low values 0.978 | locus YBR135W, strain CKS1, hits give low values 0.971 | locus YBR136W, strain MEC1, hits give low values 0.977 | locus YBR160W, strain CDC28, hits give low values 0.973 | locus YDL017W, strain CDC7, hits give low values 0.974 | locus YDL028C, strain MPS1, hits give low values 0.981 | locus YDL101C, strain DUN1, hits give low values 0.987 | locus YDL108W, strain KIN28, hits give low values 0.972 | locus YDL132W, strain cdc53, hits give low values 0.979 | locus YDL214C, strain PRR2, hits give low values 0.972 | locus YDR052C, strain DBF4, hits give low values 0.98 | locus YDR054C, strain cdc34, hits give low values 0.973 | locus YDR226W, strain ADK1, hits give low values 0.978 | locus YDR477W, strain SNF1, hits give low values 0.915 | locus YER123W, strain YCK3, hits give low values 0.929 | locus YER133W, strain GLC7, hits give low values 0.953 | locus YFL009W, strain cdc4, hits give low values 0.965 | locus YFL029C, strain CAK1, hits give low values 0.991 | locus YFR003C, strain YPI1, hits give low values 0.982 | locus YFR019W, strain FAB1, hits give low values 0.974 | locus YFR028C, strain CDC14, hits give low values 0.962 | locus YGR040W, strain KSS1, hits give low values 0.93 | locus YGR052W, strain FMP48, hits give low values 1.03 | locus YGR092W, strain DBF2, hits give low values 0.978 | locus YHR030C, strain SLT2, hits give low values 1.01 | locus YHR079C, strain IRE1, hits give low values 1.1 | locus YHR082C, strain KSP1, hits give low values 1.07 | locus YHR205W, strain SCH9, hits give low values 0.999 | locus YIL147C, strain SLN1, hits give low values 0.984 | locus YJL095W, strain BCK1, hits give low values 0.932 | locus YJL128C, strain PBS2, hits give low values 1.01 | locus YJL157C, strain FAR1, hits give low values 0.985 | locus YJR016C, strain ILV3, hits give low values 0.977 | locus YJR066W, strain TOR1 (second series), hits give low values 0.954 | locus YJR066W, strain TOR1, hits give low values 1.08 | locus YKL048C, strain ELM1, hits give low values 0.968 | locus YKL067W, strain YNK1, hits give low values 0.958 | locus YKL101W, strain HSL1, hits give low values 0.924 | locus YKL193C, strain SDS22, hits give low values 0.98 | locus YKL203C, strain TOR2, hits give low values 1.02 | locus YLR113W, strain HOG1, hits give low values 0.915 | locus YLR133W, strain CKI1, hits give low values 0.972 | locus YLR403W, strain SFP1, hits give low values 0.93 | locus YML070W, strain DAK1, hits give low values 0.947 | locus YMR001C, strain CDC5, hits give low values 0.983 | locus YMR205C, strain PFK2 (second series), hits give low values 0.965 | locus YMR277W, strain FCP1, hits give low values 0.973 | locus YNL006W, strain LST8, hits give low values 0.99 | locus YNL020C, strain ARK1, hits give low values 0.972 | locus YNL161W, strain CBK1, hits give low values 0.984 | locus YNL183C, strain NPR1, hits give low values 0.997 | locus YNL207W, strain RIO2, hits give low values 0.984 | locus YNL222W, strain SSU72, hits give low values 0.979 | locus YNL307C, strain MCK1 (second series), hits give low values 1 | locus YOL078W, strain AVO1, hits give low values 0.977 | locus YOL136C, strain PFK27, hits give low values 0.955 | locus YOR061W, strain CKA2, hits give low values 0.955 | locus YOR119C, strain RIO1, hits give low values 1.01 | locus YOR231W, strain MKK1, hits give low values 0.927 | locus YOR329C, strain SCD5, hits give low values 0.98 | locus YPL031C, strain PHO85, hits give low values 0.929 | locus YPL153C, strain RAD53, hits give low values 0.81 | locus YPL204W, strain HRR25, hits give low values 0.942 | locus YPL209C, strain IPL1, hits give low values 0.987 | locus YPL256C, strain CLN2, hits give low values 1.03 | locus YPR025C, strain CCL1, hits give low values 0.978 | locus YPR106W, strain ISR1, hits give low values 0.99 | locus YPR111W, strain DBF20, hits give low values 0.995 | strain NNK1, hits give low values 0.998 | strain TSCII, hits give low values 0.987
